Source: PubChem BioAssay AID1159580 (chemical genetic matrix, 2015)
Where “and” joins values, the source holds several entries; their conditions need not be identical. Identical values can stand only once. Screen size: about 5,500 compounds; about 2,000 (36%) were called active. About 18% were inconclusive and are not listed. Some of the results follow. A number with no mark means an inactive call. No stated cut-off is given here; in the data, active means normalized growth mostly below about 0.91 (no sharp cut-off); inconclusive means no clear call, values can overlap the other calls; inactive means mostly above about 0.92.

Assay: chemical genetic growth profiling, strain panel (AID 1159580);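 further: tested at 20 µM; growth read once vehicle control cultures reached saturation at 30 °C; 1 = growth at the plate median or of vehicle wells; lower values mean less growth of the strain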
Conditions: S. cerevisiae deletion strains, growth OD

For `Cc1cc(O)cc(C)c1Cl`, the normalized growth (locus YAL021C, strain ccr4, active compounds read low) was 0.918, the normalized growth (locus YAL026C, strain drs2, active compounds read low) was 0.831 (active) and the normalized growth (locus YAL030W, strain snc1, active compounds read low) was 0.961. For the same molecule, the normalized growth (locus YBL061C, strain skt5, active compounds read low) was 0.914 (active), the normalized growth (locus YBR009C, strain hhf1, active compounds read low) was 0.873 (active) and the normalized growth (locus YBR021W, strain FUR4, active compounds read low) was 1.04. For the same molecule, the normalized growth (locus YBR023C, strain chs3, active compounds read low) was 0.899 (active), the normalized growth (locus YBR171W, strain sec66, active compounds read low) was 0.912 and the normalized growth (locus YBR229C, strain ROT2, active compounds read low) was 0.993. The normalized growth (locus YBR231C, strain swc5, active compounds read low) was 0.945, the normalized growth (locus YBR279W, strain paf1, active compounds read low) was 0.899 (active) and the normalized growth (locus YCL011C, strain gbp2, active compounds read low) was 0.906 (active). The normalized growth (locus YCL016C, strain dcc1, active compounds read low) was 0.892 (active), the normalized growth (locus YCL029C, strain bik1, active compounds read low) was 0.981 and the normalized growth (locus YCL061C, strain MRC1, active compounds read low) was 0.916 (active). The normalized growth (locus YCL069W, strain vba3, active compounds read low) was 0.929, the normalized growth (locus YCR088W, strain abp1, active compounds read low) was 0.891 (active) and the normalized growth (locus YDL005C, strain med2, active compounds read low) was 1.02. It also gave a normalized growth (locus YDL035C, strain GPR1, active compounds read low) of 0.942, a normalized growth (locus YDL040C, strain nat1, active compounds read low) of 0.968 and a normalized growth (locus YDL074C, strain BRE1, active compounds read low) of 0.968. For the same molecule, the normalized growth (locus YDL101C, strain DUN1, active compounds read low) was 1.01, the normalized growth (locus YDL185W, strain tfp1, active compounds read low) was 0.988 and the normalized growth (locus YDL192W, strain arf1, active compounds read low) was 1.02. For the same molecule, the normalized growth (locus YDR001C, strain nth1, active compounds read low) was 0.951, the normalized growth (locus YDR069C, strain doa4, active compounds read low) was 0.992 and the normalized growth (locus YDR101C, strain arx1, active compounds read low) was 0.928. The normalized growth (locus YDR137W, strain rgp1, active compounds read low) was 0.41 (active), the normalized growth (locus YDR150W, strain NUM1, active compounds read low) was 0.998 and the normalized growth (locus YDR159W, strain sac3, active compounds read low) was 0.588 (active). For the same molecule, the normalized growth (locus YDR162C, strain NBP2, active compounds read low) was 0.957, the normalized growth (locus YDR195W, strain ref2) was 1.35 [resistant] (active) and the normalized growth (locus YDR297W, strain sur2, active compounds read low) was 0.968. For the same molecule, the normalized growth (locus YDR318W, strain mcm21, active compounds read low) was 0.981, the normalized growth (locus YDR334W, strain swr1, active compounds read low) was 0.957 and the normalized growth (locus YDR335W, strain msn5, active compounds read low) was 0.898 (active). For the same molecule, the normalized growth (locus YDR388W, active compounds read low) was 1, the normalized growth (locus YDR392W, strain spt3, active compounds read low) was 0.653 (active) and the normalized growth (locus YDR502C, strain sam2, active compounds read low) was 0.949. The normalized growth (locus YEL003W, strain gim4, active compounds read low) was 0.965, the normalized growth (locus YEL037C, strain rad23, active compounds read low) was 0.953 and the normalized growth (locus YEL061C, strain CIN8 (second series), active compounds read low) was 0.898 (active). For the same molecule, the normalized growth (locus YEL061C, strain CIN8, active compounds read low) was 0.988, the normalized growth (locus YER015W, strain faa2, active compounds read low) was 0.839 (active) and the normalized growth (locus YER016W, strain bim1, active compounds read low) was 0.874 (active). The normalized growth (locus YER110C, active compounds read low) was 1, the normalized growth (locus YER111C, strain swi4, active compounds read low) was 0.905 (active) and the normalized growth (locus YER155C, strain BEM2 (second series), active compounds read low) was 0.603 (active). It also gave a normalized growth (locus YER155C, strain BEM2, active compounds read low) of 0.992, a normalized growth (locus YER167W, strain BCK2, active compounds read low) of 0.975 and a normalized growth (locus YFR010W, strain ubp6, active compounds read low) of 0.93. The normalized growth (locus YGL078C, strain dbp3, active compounds read low) was 0.919 (active), the normalized growth (locus YGL086W, strain mad1, active compounds read low) was 0.945 and the normalized growth (locus YGL167C, strain pmr1, active compounds read low) was 0.999. The normalized growth (locus YGL173C, strain kem1, active compounds read low) was 0.927, the normalized growth (locus YGL227W, strain vid30, active compounds read low) was 0.949 and the normalized growth (locus YGL240W, strain doc1, active compounds read low) was 0.978. The normalized growth (locus YGL248W, strain PDE1, active compounds read low) was 0.999, the normalized growth (locus YGL253W, strain hxk2, active compounds read low) was 0.895 (active) and the normalized growth (locus YGR078C, strain PAC10, active compounds read low) was 0.974. The normalized growth (locus YGR135W, strain pre9, active compounds read low) was 0.994, the normalized growth (locus YGR252W, strain gcn5, active compounds read low) was 0.979 and the normalized growth (locus YHR013C, strain ard1, active compounds read low) was 0.97. For the same molecule, the normalized growth (locus YHR027C, strain rpn1, active compounds read low) was 0.838 (active), the normalized growth (locus YHR030C, strain SLT2, active compounds read low) was 0.995 and 0.921 and the normalized growth (locus YHR079C, strain IRE1 (second series), active compounds read low) was 0.996. The normalized growth (locus YHR079C, strain IRE1, active compounds read low) was 0.929, the normalized growth (locus YHR094C, strain hxt1, active compounds read low) was 1 and the normalized growth (locus YHR129C, strain ARP1, active compounds read low) was 0.998. The normalized growth (locus YHR142W, strain chs7, active compounds read low) was 0.77 (active), the normalized growth (locus YHR200W, strain rpn10, active compounds read low) was 0.984 and the normalized growth (locus YIL066C, strain RNR3, active compounds read low) was 0.981. It also gave a normalized growth (locus YIL073C, strain SPO22, active compounds read low) of 1.04, a normalized growth (locus YIL125W, strain kgd1, active compounds read low) of 0.993 and a normalized growth (locus YIR030C, strain dcg1, active compounds read low) of 0.998. For the same molecule, the normalized growth (locus YJL092W, strain hpr5, active compounds read low) was 0.923, the normalized growth (locus YJL095W, strain BCK1 (second series), active compounds read low) was 0.951 and the normalized growth (locus YJL095W, strain BCK1, active compounds read low) was 0.986 and 0.94. For the same molecule, the normalized growth (locus YJL115W, strain asf1, active compounds read low) was 0.997, the normalized growth (locus YJL129C, strain trk1, active compounds read low) was 0.899 and the normalized growth (locus YJL134W, strain LCB3, active compounds read low) was 0.998. For the same molecule, the normalized growth (locus YJL154C, strain vps35, active compounds read low) was 0.96, the normalized growth (locus YJL164C, strain tpk1, active compounds read low) was 0.887 (active) and the normalized growth (locus YJL166W, strain qcr8, active compounds read low) was 0.849 (active). The normalized growth (locus YJL168C, strain set2, active compounds read low) was 1, the normalized growth (locus YJL187C, strain SWE1 (second series), active compounds read low) was 1 and the normalized growth (locus YJR043C, strain POL32, active compounds read low) was 0.96. The normalized growth (locus YJR066W, strain TOR1, active compounds read low) was 0.955.
